# A selection: hits, their analogues and other compounds. The true share with any hit is near 0.89%.
# A1 inhib: inducers of caspase activity in MEF A1-2A-BIM cells, primary screen, A1 inhibitor project, cell-based, CaspaseGlo luminescence | caspase-Glo luminescence, 3 h; percent of clofoctol signal, DMSO as zero | hit rate 0.51% among 21,000 | caspase activation, % (test concentration not listed) | AID 2241, 2010;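 active = most replicate scores above 10, or exactly half above 10 with mean activity above 10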;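 also: effector caspase 3 and 7 activity cleaving a DEVD luciferin substrate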
# BJeLR viability: BJeLR cell viability loss, primary screen, luminescence, CellTiterGlo ATP | BJeLR fibroblasts viability, 48 h; HRASV12, hTERT and SV40 LT/ST transformed | hit rate 0.64% among 30,000 | viability loss activity score, % (concentration not given with the values); in the data active = viability loss activity score above about 50%;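 also: higher score means fewer live cells and less ATP luminescence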
# An asterisk follows results filed as active; · = not tested or not shown.
SMILES,A1 inhib,BJeLR viability
O=C1C=CC(=O)c2c(O)c(Cl)c(Cl)c(O)c21,-5,54*
C[C@@H]1CCOC(=O)C=CC=CC(=O)O[C@@H]2C[C@H]3O[C@@H]4C=C(C(=O)O)CC[C@]4(COC(=O)[C@H]1O)[C@]2(C)[C@]31CO1,1,71*
O=C1C(c2c(O)[nH]c3ccccc23)=Nc2ccccc21,-2,6
COc1cccc(-c2cc(NCc3ccc4c(c3)OCO4)nc(N)n2)c1,3,60*
C[C@H]1O[C@@H](O[C@H]2[C@@H](O)C[C@H](O[C@H]3[C@@H](O)C[C@H](O[C@H]4CC[C@@]5(C)[C@H](CC[C@@H]6[C@@H]5C[C@@H](O)[C@]5(C)[C@@H](C7=CC(=O)OC7)CC[C@]65O)C4)O[C@@H]3C)O[C@@H]2C)C[C@H](O)[C@@H]1O,0,99*
O=C(C1CC1)N1c2ccccc2CCc2ccccc21,2,54*
C=C(C)C(=O)O[C@H]1[C@H]2C(=C)C(=O)O[C@@H]2C[C@@H](C)[C@@H]2O[C@@H]2C(=O)[C@](C)(O)[C@@H]1OC(=O)C(=C)C,0,80*
CCc1c(C)c(C#N)c2[nH]c3ccccc3n2c1=O,3,101*
CCC(=O)c1ccc(OC(=O)c2cn(-c3ccccc3)nc2-c2ccccc2)cc1,·,-3
O=C1CC(=O)N(c2ccccc2)N1c1ccccc1,1,1
Cc1ccc(CNC(=O)COc2ccc3c(c2)C(=O)CC2(CCCCC2)O3)cc1,·,2
Cc1ccc(SC(=O)c2c(C)noc2-c2cc(C)on2)cc1,9.8*,1
Cc1ccc(-c2n[nH]c(=S)c3ccccc23)cc1S(=O)(=O)NCc1cccnc1,·,6
COc1ccc(CCNc2nc(SCC(=O)c3ccc(F)cc3)nc3ccccc23)cc1OC,16*,-3
c1csc(CSc2nc3ccccc3[nH]2)c1,·,5
CC1=CCC[C@@H]2[C@](CCc3ccoc3)(C(=O)O)[C@H](C)CC[C@@]12C,1,-3
Cn1cccc1/C=C1\CCc2ccccc2C1=O,·,73*
O=C(c1ccc(N2CCCC2=O)cc1)N1CCCC1,·,2
O=C1NCC(O)=C1C=Nc1ccc(C2CCCCC2)cc1,·,4
CSc1oc(-c2ccccc2)nc1S(=O)(=O)c1ccccc1,-1,1
CO[C@@H]1CC(OC2CCC3(C)C(CCC45CCC(C6=CC(=O)OC6)C(C)(CCC43)C5=O)C2)O[C@H](C)[C@@H]1O[C@@H]1O[C@H](CO[C@@H]2O[C@H](CO)[C@@H](O)[C@H](O)[C@H]2O)[C@@H](O)[C@H](O)[C@H]1O (stereo not given in full),0,92*
COc1ccccc1C1CCN(S(=O)(=O)c2ccc(-c3csc(C)n3)s2)CC1,0,5
Cc1ccc(Cl)cc1N1CCN(CCCNC(=O)c2cc3c(C)nc4ccccc4c3o2)CC1,·,1
CC(C)n1c(/C=C/[C@H](O)C[C@H](O)CC(=O)O)c(-c2ccc(F)cc2)c2ccccc21,2,56*
CC(C)NC(=O)c1ccc(N2CCCC2=O)cc1,·,7
SMILES,A1 inhib,BJeLR viability
CSc1cccc(NS(=O)(=O)c2ccc3c(c2)n(C)c(=O)c(=O)n3C)c1,·,-3
CCOC(=O)Cc1nn(Cc2nc(-c3ccccc3)cs2)c(=O)c2ccccc12,0,4
CCc1ccc(NC(=O)N(Cc2c[nH]c3ccccc23)C(C)C)cc1,·,0
C=C(C)C(=O)O[C@H]1CC(=C)C2C[C@H](O)[C@](O)(CO)C2[C@H]2OC(=O)C(=C)[C@H]12 (stereo not given in full),0,-11
C=CCn1c(=S)sc2c(SCC(N)=O)ncnc21,·,7
COc1ccccc1-n1cc(-c2ccccc2)c2c(SCC(C)C)ncnc21,·,-6
Cc1ccc(SCC(=O)n2c3ccccc3c3ccccc32)cc1,·,1
Cc1ccc(-c2nn(-c3ccccc3)cc2/C=N/O)cc1,0,4
CCOC(=O)c1cc(CC)sc1NC(=S)Nc1ccccc1C(F)(F)F,2,1
C=CCOc1ccccc1OCC(O)CNC(C)C (stereo not given),-1,56*
CCCCS(=O)CSc1nc(-c2cccs2)cc(-c2ccccc2)c1C#N (stereo not given),0,-6
O=C1C=CC(=O)N1c1ccccc1,-5,127*
Cc1nc2cc(NS(=O)(=O)c3ccc(Oc4ccccc4)cc3)ccc2s1,·,-2
C=C1C(=O)O[C@H]2C1[C@H](OC(=O)/C(C)=C/CO)C/C(C)=C\CC[C@@]1(C)OC21 (stereo not given in full),0,-7
CC1(C)CC[C@@]2(C(=O)O[C@@H]3O[C@H](CO)[C@@H](O)[C@H](O)[C@H]3O)C(C1)C1=CCC3[C@@]4(C)CC[C@@H](O[C@@H]5O[C@H](C(=O)O)[C@@H](O[C@@H]6OC[C@@H](O)[C@H](O)[C@H]6O)[C@H](O)[C@H]5O)C(C)(C)C4CC[C@@]3(C)[C@]1(C)C[C@H]2O (stereo not given in full),0,0
O=C(c1cccc(COc2ccccc2Cl)c1)N1CCCCC1,·,-4
O=C(Nc1ccccc1)c1cc([N+](=O)[O-])ccc1Cl,0,-3
C=C(CO)C(=O)O[C@H]1C[C@@]23O[C@@H]2CC/C(=C/[C@H]2OC(=O)C(=C)[C@H]12)CO[C@@H]3O,0,-2
O=C(NCc1cccnc1)/C(=C\c1cccc(Oc2ccccc2)c1)S(=O)(=O)c1ccccc1,47*,96*
O=C(NCc1ccc2c(c1)OCO2)C1(S(=O)(=O)c2ccc(Cl)cc2)CC1,·,-7
C=CC1(C)C=C2CCC3C(C)(C)C(O[C@@H]4O[C@@H](CO)[C@H](O)[C@H]4O)CCC3(C)C2CC1O[C@@H]1O[C@H](C)[C@H](O)[C@H](O)[C@H]1O (stereo not given in full),0,-7
CC1CC(=O)c2c(ccc3c2C(=O)c2c(O[C@@H]4O[C@@H](C)[C@H](O)[C@@H](O)[C@H]4O)cccc2C3=O)C1 (stereo not given in full),1,5
COc1cc([C@@H]2c3cc4c(cc3C(OC3O[C@@H]5COC(C)O[C@H]5[C@H](O)[C@H]3O)C3COC(=O)[C@@H]32)OCO4)cc(OC)c1O (stereo not given in full),1,8
O=C1C(Nc2ccccc2)=CC(=O)c2ncccc21,-1,69*
C=CCOc1nc(NCC)nc(N(C)C)n1,0,4
O=C(O[C@H]1[C@H](Oc2ccccc2COC(=O)C2(O)C=CCCC2=O)O[C@H](CO)[C@@H](O)[C@@H]1O)c1ccccc1 (stereo not given in full),0,58*
CCc1c(C)c(C#N)c2nc3ccccc3n2c1NCCC(C)C,0,-3
Cc1cc(C)c(C#N)c(Sc2ncnc3c2nnn3Cc2ccccc2)n1,9.8*,33
COc1cccc2sc(=NC(=O)Cc3cccc4ccccc34)n(C)c12,10*,5
